# Laboratory results published in PubChem BioAssay AID2284365 (EPA ToxCast).
# Active and inactive are the calls of the source. How the source made its calls: active means hit-call score of the fitted dose curve at least 0.9, where 1 is the maximum; inactive means score below 0.9.
# Experiment: CCTE_Mundy_HCI_iCellGABA_NOG_NeuronCount: CCTE's Neurite Outgrowth Assay in iCellGABA cells for Neuron Count, Mundy Lab
# Protocol: CCTE_Mundy_HCI_iCellGABA_NOG is a multiplexed, cell-based-readout assay that uses iCell GABANeurons from FUJIFILM Cellular Dynamics, Inc. (FCDI), human GABAergic enriched neurons derived from induced pluripotent stem (iPS) cells, with measurements taken at 50.33 hours after chemical dosing in a microplate: 96-well plate.CCTE_Mundy_HCI_iCellGABA_NOG_NeuronCount is one of four components of the CCTE_Mundy_HCI_iCellGABA_NOG assay. It measures cell viability related to number of neurons using High Content Imaging of fluorescently labelled markers.Data from the assay component CCTE_Mundy_HCI_iCellGABA_NOG_NeuronCount was analyzed at the endpoint CCTE_Mundy_HCI_iCellGABA_NOG_NeuronCount in the positive analysis fitting direction relative to DMSO as the negative control and baseline of activity. Using a type of viability reporter, loss-of-signal activity can be used to understand developmental effects.
# Exposure starts 2 hours post-plating by adding 10 ul of the working solution to 90 ul of media in the wells for a 1/10 dilution. Forty-eight hours after chemical treatment cells are fixed by direct addition of 100 ul of warm (37C) Dulbecco's phosphate buffered saline (DPBS) fixative solution containing 8% paraformaldehyde, 8% sucrose, and 0.1% of 3 mg/ml Hoechst 33342 into each well. Primary antibodies are prepared by dilution in Immunocytochemical Staining Buffer (ISB), 10X Dulbecco's PBS, 0.1% Saponin, 5% Bovine Serum Albumin, 0.5% NaN3 (Sodium Azide) and betaIII-tubulin (rabbit anti-betaIII-tubulin, 1:800) followed by Alexa Fluor-488 secondary (1:500) to label neuronal cell bodies and neurites. A Cellomics ArrayScan VTi HCS Reader is used for automated image acquisition and analysis of neurite outgrowth.
Structure (SMILES),outcome,AC50
COP(=O)(OC)O/C(C)=C/C(=O)N(C)C,inactive,–
CCOP(=S)(Oc1cnc(C(C)(C)C)nc1)OC(C)C (stereo unspecified),inactive,–
CCCSP(=O)(OCC)SCCC,inactive,–
CCOP(=S)(OCC)Oc1ccc2c(C)c(Cl)c(=O)oc2c1,–,23.4 µM (active)
CNC(=O)CSP(=S)(OC)OC,inactive,–
CCOC(=O)CC(SP(=S)(OC)OC)C(=O)OCC (stereo unspecified),–,50 µM (active)
CCCCSP(=O)(SCCCC)SCCCC,–,9.92 µM (active)
CCOP(=O)(OCC)Oc1cc(C)nc(C(C)C)n1,inactive,–
CCOP(=O)(OCC)Oc1nc(Cl)c(Cl)cc1Cl,inactive,–
COP(=O)(OC)C(O)C(Cl)(Cl)Cl (stereo unspecified),–,0.205 µM (active)
CCCSP(=O)(OCC)Oc1ccc(Br)cc1Cl (stereo unspecified),inactive,–
CCOP(=O)(SC(C)CC)N1CCSC1=O (stereo unspecified),inactive,–
COP(=O)(OC)O/C(=C\Cl)c1cc(Cl)c(Cl)cc1Cl,inactive,–
COP(=O)(NC(C)=O)SC (stereo unspecified),inactive,–
CCN(CC)c1nc(C)cc(OP(=S)(OC)OC)n1,–,19.1 µM (active)
CCOP(=S)(OCC)Oc1cc(C)nc(C(C)C)n1,inactive,–
CCOP(=S)(OCC)SCSCC,–,0.316 µM (active)
CCOP(=S)(OCC)SCSC(C)(C)C,–,9.92 µM (active)
CCOP(=S)(OCC)OC(Cl)C(Cl)(Cl)Cl (stereo unspecified),–,9.92 µM (active)
CCOC(=O)CC(SP(=O)(OC)OC)C(=O)OCC (stereo unspecified),inactive,–
COP(N)(=O)SC (stereo unspecified),inactive,–
COP(=O)(OC)OC=C(Cl)Cl,inactive,–
COP(=O)(OC)OC(Br)C(Cl)(Cl)Br (stereo unspecified),–,9.92 µM (active)
CNC(=O)CSP(=O)(OC)OC,–,18.9 µM (active)
COP(=S)(OC)SCN1C(=O)c2ccccc2C1=O,–,9.92 µM (active)
CCOP(=S)(OCC)Oc1nc(Cl)c(Cl)cc1Cl,–,9.92 µM (active)
